A selection: hits, their analogues and other compounds. The true share with any hit is near 12%.
Gal4-VP16 FLuc = VP16 counterscreen qHTS for inhibitors of ROR gamma transcriptional activity; Drosophila S2 Gal4-VP16 UAS-luciferase, luminescence, 20 h; Potency, µM (top dose mostly 53.6 µM), most hits filed as inhibitors; 310,000 compounds, 3.5% hits; AID 2546, 2010;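 also: Gal4-VP16 expression switched on by copper sulfate through the metallothionein promoter; nearly all actives have a fitted effect of over 50% in size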
RORgamma inh = qHTS for inhibitors of ROR gamma transcriptional activity. Nuclear receptor ROR-gamma (Mus musculus), P51450. Drosophila S2 Gal4-RORgamma UAS-luciferase reporter, 20 h. Potency, µM (top dose mostly 53.6 µM), usual class: inhibitors. 310,000 compounds, 5.4% hits; also: nearly all actives have a fitted effect of over 60% in size
Target sequence (P51450 whole entry, looked up, the tested form may be a part): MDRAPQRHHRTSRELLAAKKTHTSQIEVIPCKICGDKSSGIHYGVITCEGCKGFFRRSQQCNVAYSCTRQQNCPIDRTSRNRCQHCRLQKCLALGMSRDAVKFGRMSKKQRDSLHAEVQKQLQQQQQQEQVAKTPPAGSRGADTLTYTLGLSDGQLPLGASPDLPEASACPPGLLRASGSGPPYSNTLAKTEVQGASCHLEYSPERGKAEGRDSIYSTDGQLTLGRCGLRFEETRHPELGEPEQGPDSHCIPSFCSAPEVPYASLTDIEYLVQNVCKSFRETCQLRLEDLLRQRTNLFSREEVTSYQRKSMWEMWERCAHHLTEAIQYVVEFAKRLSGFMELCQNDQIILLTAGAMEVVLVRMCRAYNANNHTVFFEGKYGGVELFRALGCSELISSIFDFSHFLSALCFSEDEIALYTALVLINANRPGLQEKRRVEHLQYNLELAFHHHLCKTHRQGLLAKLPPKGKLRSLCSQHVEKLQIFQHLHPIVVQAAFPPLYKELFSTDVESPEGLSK
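Schneider cells (Drosophila), stable Gal4 DBD–ROR gamma + UAS-luc; 1 hr cmpd preincubation; Cu2+ induction 700 uM final; 20 hr ambient; luminescence.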
Sfp PPTase inh = qHTS Assay for Inhibitors of Bacillus subtilis Sfp phosphopantetheinyl transferase (PPTase) | 4'-phosphopantetheinyl transferase ffp (Bacillus subtilis), Q9F4F7 | Biochemical Sfp PPTase activity, qHTS | Potency, µM, actives largely listed as inhibitors | 310,000 compounds, 3.5% hits | AID 1490, 2009;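 also: the enzyme is Sfp with the accession as filed and its product quenches rhodamine fluorescence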
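Sfp 15 nM + cpd, 15 min RT; start w/ rhodamine-CoA 5 uM, BHQ-2-YbbR 12.5 uM (final); 50 mM Hepes pH 7.6, 10 mM MgCl2, 0.01% NP-40, 0.01% BSA; read 525/598 nm at 0 and 30 min.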
PLK1 PBD inh = qHTS for Inhibitors of PLK1-PDB (polo-like kinase 1 - polo-box domain): Primary Screen; Potency, µM, hits mostly inhibitors; AID 720504, 2013; 360,000 compounds, 2.8% hits; Serine/threonine-protein kinase PLK1 (Homo sapiens), P53350; Plk1 PBD binding of FITC phosphopeptide, fluorescence polarization; also: series mostly up to about 57 µM; nearly all actives have a fitted effect of over 65% in size
ALDH1A1 inh = qHTS Assay for Inhibitors of Aldehyde Dehydrogenase 1 (ALDH1A1); Potency, µM (highest dose often 75.3 µM), usual class: inhibitors; Purified ALDH1A1, NADH fluorescence, propionaldehyde substrate; 220,000 compounds, 7.3% hits; AID 1030, 2008; active = well fitted inhibition curve with a large enough effect, not every such curve was filed as active; inconclusive = small, poorly fitted or top-dose-only effect, or another doubt; inactive = no such curve, though single readings can be large or run the other way
Of the large screens only hits and unclear results are named; the others gave an inactive call. Unless noted, calls follow the shape of the dose curve; as a rule, active = well fitted curve in the direction sought with a large enough effect; inconclusive = small, poorly fitted or top-dose-only effect, or another doubt; inactive = no such curve, though single readings can be large; an effect the other way counts as inactive or inconclusive.

Cc1ccc(S(=O)(=O)N2CCCC2CNC(=O)C(=O)NCc2ccc3c(c2)OCO3)cc1 (centres undefined)	none (no result: Gal4-VP16 FLuc, RORgamma inh, Sfp PPTase inh, ALDH1A1 inh)
CCNc1ncc2nc(-c3ccc(Cl)cc3)c(=O)n(Cc3cccs3)c2n1	ALDH1A1 inh inconclusive (no result: PLK1 PBD inh)
COC(=O)c1ccc(-c2ccc(OC)c(C3C4C=CCC(C)C4C(=O)N3Cc3ccccc3)c2)cc1 (centres undefined)	none (no result: PLK1 PBD inh, ALDH1A1 inh)
O=C(Cn1c(Cc2ccccc2)nc2ccccc21)NCc1ccc2c(c1)OCO2	ALDH1A1 inh 16µM
Cc1ccc(-c2nc3c(c(=O)[nH]c(=O)n3Cc3ccccc3)n2Cc2ccccc2)o1	Sfp PPTase inh 13µM, ALDH1A1 inh inconclusive
CC1(C)Cc2c(c(-c3ccccc3)[nH]c(=O)c2C#N)CS1	RORgamma inh inconclusive, ALDH1A1 inh 28µM
CCCCn1nnc(NC(=O)COc2ccc(Cl)c(C)c2)n1	ALDH1A1 inh inconclusive
CCC/C=C(\CCC)C(NP(=O)(c1ccccc1)c1ccccc1)c1ccc(C(F)(F)F)cc1 (centres undefined)	Gal4-VP16 FLuc inconclusive (no result: PLK1 PBD inh)
CC1(Cc2ccc(OC(F)(F)F)cc2)C(=O)Nc2ccc(S(=O)(=O)NC3CCCCC3)cc21 (centres undefined)	none (no result: Gal4-VP16 FLuc, RORgamma inh, Sfp PPTase inh, ALDH1A1 inh)
O=S(=O)(NC1CCN(Cc2ccccc2)CC1)c1ccc2ccccc2c1	ALDH1A1 inh 22µM
Cc1ccc2c(C)nc(SC(C(=O)c3ccccc3)c3ccccc3)nc2c1 (centres undefined)	Gal4-VP16 FLuc 20µM, RORgamma inh inconclusive, ALDH1A1 inh inconclusive
O=C(c1ccccc1F)N1N=C(C(F)(F)F)CC1(O)c1ccccc1 (centres undefined)	none (no result: Gal4-VP16 FLuc, RORgamma inh, Sfp PPTase inh, ALDH1A1 inh)
COc1cc(Br)c(/C=C/c2ccc3cccc(O)c3n2)cc1OC	Gal4-VP16 FLuc 3.2µM, RORgamma inh 2.8µM (no result: ALDH1A1 inh)
S=c1[nH]c2cc(Cl)ccc2s1	Gal4-VP16 FLuc inconclusive, RORgamma inh 12.6µM, PLK1 PBD inh 1.89µM, ALDH1A1 inh 2.82µM
N#Cc1ccc(N2C(=O)[C@@H]3C(C(=O)c4ccc5ccccc5n4)=NN[C@@H]3C2=O)cc1	ALDH1A1 inh 7.94µM
Cc1ccc(-n2c(SCC(=O)NCC3CCCO3)nc3c(c2=O)SCC3)cc1 (centres undefined)	Sfp PPTase inh inconclusive, ALDH1A1 inh 25µM
CCC(C(=O)O)c1ccccc1 (centres undefined)	none (no result: PLK1 PBD inh)
CC1(C)SC(=S)N(/N=C/c2cccnc2)C1N(O)C(=O)Nc1ccccc1 (centres undefined)	none (no result: ALDH1A1 inh)
CCN(CC)S(=O)(=O)N1CCC(C(=O)NCC2COc3ccccc3O2)CC1 (centres undefined)	RORgamma inh inconclusive, ALDH1A1 inh 2.5µM
COc1cc(CNCCc2ccc(F)cc2)ccc1OCc1ccc(Cl)nc1	RORgamma inh 2.24µM
O=C1NC2=C(C(=O)CCC2)C(c2ccccc2Cl)N1 (centres undefined)	none (no result: ALDH1A1 inh)
Cc1onc(NC(=O)c2ccc(Cl)cc2Cl)c1Br	ALDH1A1 inh inconclusive
COc1ccc(Cn2c(=S)[nH]c3cc(OC)c(OC)cc3c2=O)cc1	Gal4-VP16 FLuc inconclusive, RORgamma inh 3.55µM
O=C(NC(=S)Nc1cccc(NC(=O)c2ccc(Cl)cc2Cl)c1)c1cccs1	Gal4-VP16 FLuc 11µM, RORgamma inh 20µM, ALDH1A1 inh inconclusive
COc1ccccc1OCCC(=O)OCC(=O)Nc1cc(S(=O)(=O)N(C)C)ccc1Cl	RORgamma inh inconclusive, ALDH1A1 inh 3.2µM
CCOc1ccccc1NC(=O)c1cc(S(=O)(=O)N2CCOCC2)ccc1C	none (no result: ALDH1A1 inh)
Cc1ccc(N2C(=O)C3C(C2=O)C(C(=O)c2ccc(Cl)cc2)N2CCCC32)cc1 (centres undefined)	RORgamma inh inconclusive, Sfp PPTase inh inconclusive, ALDH1A1 inh inconclusive
Cc1cc(SCc2cccc([N+](=O)[O-])c2)nc(=O)[nH]1	none (no result: ALDH1A1 inh)
CCOC(=O)COc1ccc(Br)cc1/C=C1\SC(N)=NC1=O	none (no result: ALDH1A1 inh)
